Results taken from PubChem BioAssay (Tox21).
“And” between values parts separate entries of the source, which are not always exact repeats. Equal values may be shown once. Inconclusive results are not listed. The source made the active and inactive calls. Unless noted, calls come from the whole dose curve; as a rule, active = well fitted curve in the direction sought with a large enough effect in the repeat runs; inconclusive = weak or mixed curves; inactive = no such curve, though single readings can be large; an effect the other way counts as inactive or inconclusive.

Tests used:
[1] = qHTS assay to identify small molecule agonists of the AP-1 signaling pathway - cell viability counter screen (AID 1159525; calls by dose curve; note: nearly all actives have a fitted effect of over 55% in size; note: potency is the fitted concentration of half-maximal effect)
Summary of the method: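 Each titration point was normalised to DMSO and tetra n-octyl ammonium bromide controls. The read was Cell Titer Glo luminescence after 30 min at RT, following 5 h compound exposure of ME-180 AP-1-bla cells at 37 °C.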

[2] = qHTS assay to identify small molecule agonists of the estrogen related receptor signaling pathway with the pleiotropic PPARgamma coactivator (PGC) from Tox21 10K library (AID 1224842); note: % is set by controls: 0 for no effect and ±100 for the full control effect; nearly all actives have a fitted effect of over 15% in size
Summary of the method: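 PGC/ERR reporter cells (NTP line) were seeded 2,000 per well, rested 6 h at 37 C/5% CO2, then pin-dosed with compounds in DMSO for 18 h at 37 C; luciferase read by One-Glo luminescence after 30 min at room temperature.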

[3] = qHTS RealTime-Glo MT Cell Viability Assay in HepG2 cells - 40 hour (AID 1224870); note: nearly all actives have a fitted effect of over 50% in size; note: potency is the fitted concentration of half-maximal effect
Summary of the method: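 HepG2 cells mixed with RealTime-Glo MT reagents (NanoLuc plus cell-permeant prosubstrate) were seeded at 600 cells/well, incubated 5 h at 37 C/5% CO2, then pinned with compounds in DMSO; nonlytic luminescence tracked viability during 40 h treatment.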

[4] = A CellTox Green Cytotoxicity Assay to monitor cytotoxicity in HEK293 cells - 40 hour (AID 1224871); note: nearly all actives have a fitted effect of over 45% in size; note: potency is the fitted concentration of half-maximal effect
Summary of the method: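 Dead-cell fluorescence measured kinetically: asymmetric cyanine dye, HEK293, 600 cells/well, 5 h settle, 23 nL cpd/DMSO, 37 C, reads 0–40 h every 8 h.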

[5] = qHTS RealTime-Glo MT Cell Viability Assay in HEK293 cells - 40 hour (AID 1224874); conditions: RealTime-Glo luminescence; max response: stronger effect = lower value; note: nearly all actives have a fitted effect of over 50% in size; note: potency is the fitted concentration of half-maximal effect; for max response: % is set by controls: 0 for no effect and ±100 for the full control effect
Summary of the method: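 600 HEK293 cells per well, dispensed already mixed with RealTime-Glo MT reagents. Compound dosing came 5 h later. The same wells were read for luminescence at 0, 8, 16, 24, 32 and 40 h of exposure at 37 C.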

[6] = A CellTox Green Cytotoxicity Assay to monitor cytotoxicity in HepG2 cells - 16 hour (AID 1224876); note: nearly all actives have a fitted effect of over 45% in size; note: potency is the fitted concentration of half-maximal effect
Summary of the method: (§1)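 First, HepG2 cells (600/well) mixed with reagent were plated; second, after 5 h at 37 C they received compounds via pintool; third, fluorescence was measured at 0 h through 40 h at 8 h intervals.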

[7] = qHTS RealTime-Glo MT Cell Viability Assay in HepG2 cells - 32 hour (AID 1224877); note: nearly all actives have a fitted effect of over 55% in size; note: potency is the fitted concentration of half-maximal effect
Summary of the method: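 HepG2 suspension premixed with RealTime-Glo reagents is plated at 600 cells per well and left 5 h at 37 C/5% CO2. Compounds in DMSO then go in, and bioluminescence reflecting viable cell number is recorded over 40 h.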

[8] = qHTS assay to identify small molecule antagonists of the estrogen receptor alpha (ER-alpha) signaling pathway using the BG1 cell line in the presence of 0.1 nM 17-beta-estradiol - cell viability counter screen (AID 1259241); note: % is set by controls: 0 for no effect and ±100 for the full control effect; nearly all actives have a fitted effect of over 40% in size
Summary of the method: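 Cytotoxicity counter-screen: live-cell protease activity measured by fluorescence (30 min reagent step) in the same wells. Cells were VM7Luc4E2 with endogenous ER-alpha and ERE-driven luciferase, treated 22 hr at 37C alongside 0.1 nM 17beta-estradiol final.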

[9] = qHTS assay to identify small molecule antagonists of the androgen receptor (AR) signaling pathway using the MDA cell line in the presence of 0.5 nM R1881 - cell viability counter screen (AID 1259242); note: nearly all actives have a fitted effect of over 45% in size; note: potency is the fitted concentration of half-maximal effect
Summary of the method: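 qHTS format. MDA-kb2 (MMTV-luc, AR/GR responsive) + cpd + 0.5 nM R1881 final, 16 hr 37C/0% CO2 → CellTiter-Fluor 30 min → fluorescence intensity.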

[10] = qHTS assay to identify small molecule HDAC inhibitors - cell viability counter screen (AID 1259365); note: series mostly up to about 92 µM; % is set by controls: 0 for no effect and ±100 for the full control effect; nearly all actives have a fitted effect of over 50% in size
Summary of the method: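 CellTiter-Glo luminescence (30 min, room temperature) reported viability after a 2 h compound exposure at 37 C. Cells: wild-type HCT-116, 1,500 per well, seeded the night before.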

[11] = qHTS assay to identify small molecule agonists of the sonic hedgehog signaling (Shh) pathway - cell viability counter screen (AID 1259366); note: nearly all actives have a fitted effect of over 50% in size; note: potency is the fitted concentration of half-maximal effect
Summary of the method: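 Cytotoxicity counter screen: CellTiter-Fluor reagent added after 23 h compound exposure, then 1 h at 37C and fluorescence read. Cells were 3T3 Gli1-Luc, seeded 2,000 per well and dosed 4 h post-plating.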

[12] = qHTS assay to identify small molecule antagonists of the sonic hedgehog signaling (Shh) pathway (AID 1259369; calls by dose curve; note: potency is the fitted concentration of half-maximal effect; nearly all actives have a fitted effect of over 45% in size)
Summary of the method: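 Stable Gli1-Luc reporter NIH/3T3 clone; quantitative HTS in stimulated mode with conditioned medium. Luminescence measured after 24hr compound treatment at 37 C.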

[13] = qHTS assay to identify small molecule agonists or antagonists of the thyroid stimulating hormone receptor (TSHR) signaling pathway - wild type cell line counter screen (AID 1259384; calls by dose curve; note: % is set by controls: 0 for no effect and ±100 for the full control effect)
Summary of the method: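 Wild-type HEK293 cells were plated 18 h at 37 C/5% CO2, pin-dosed with compound plus Ro20-1724 medium, held 30 min at room temperature, then given cAMP-d2 and anti-cAMP-cryptate; fluorescence was read after 1 h. Fifteen concentrations, triplicate.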

[14] = qHTS assay to identify small molecule agonists of the estrogen receptor alpha (ER-alpha) signaling pathway in the presence of an antagonist - cell viability counter screen (AID 1259386);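 note: series mostly up to about 92 µM; cells exposed to compounds for 22 h at 37 °C before the viability read; % is set by controls: 0 for no effect and ±100 for the full control effect; nearly all actives have a fitted effect of over 30% in size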
Summary of the method: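 In this counter screen, compound effects on VM7Luc4E2 viability were tested in the presence of the antagonist ICI-182,780 at 10.0nM final. Compounds were dosed at 15 concentrations, exposure lasted 22hr, and the CellTiter-Fluor signal was read.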

[15] = qHTS assay to identify small molecule antagonists of the TGF-beta/Smad signaling pathway - cell viability counter screen (AID 1346824)
Summary of the method: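 SBE-bla HEK 293T cells were plated overnight at 37 C, then given compounds in DMSO plus TGF-beta1 (added as 0.25 ng/mL solution) for 5 hr. After the bla read, CellTiter-Glo was added to the same wells and luminescence read after 30 min at room temperature.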

[16] = qHTS assay to identify small molecule agonists of the TGF-beta/Smad signaling pathway (AID 1346859; active = well fitted activation curve with a large enough effect in the signal ratio in the repeat runs, not every such curve was filed as active; the % refers to the signal ratio; note: series mostly up to about 77 µM; % is set by controls: 0 for no effect and ±100 for the full control effect)
Summary of the method: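 Fluorescence (ex 405 nm; em 460 and 530 nm) was read 2 h after LiveBLAzer FRET substrate at RT. The preceding compound treatment of overnight-plated SBE-bla HEK293T cells lasted 5 h at 37 C.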

[17] = molecular target: Cytochrome P450 1A2 (Homo sapiens) (UniProt P05177); test: Cytochrome P450 Family 1 Subfamily A Member 2 (CYP1A2) small molecule antagonists: luciferase reporter qHTS assay (AID 1671199); note: nearly all actives have a fitted effect of over 50% in size; note: potency is the fitted concentration of half-maximal effect
Cytochrome P450 1A2 (Homo sapiens), sequence (P05177 whole entry, looked up): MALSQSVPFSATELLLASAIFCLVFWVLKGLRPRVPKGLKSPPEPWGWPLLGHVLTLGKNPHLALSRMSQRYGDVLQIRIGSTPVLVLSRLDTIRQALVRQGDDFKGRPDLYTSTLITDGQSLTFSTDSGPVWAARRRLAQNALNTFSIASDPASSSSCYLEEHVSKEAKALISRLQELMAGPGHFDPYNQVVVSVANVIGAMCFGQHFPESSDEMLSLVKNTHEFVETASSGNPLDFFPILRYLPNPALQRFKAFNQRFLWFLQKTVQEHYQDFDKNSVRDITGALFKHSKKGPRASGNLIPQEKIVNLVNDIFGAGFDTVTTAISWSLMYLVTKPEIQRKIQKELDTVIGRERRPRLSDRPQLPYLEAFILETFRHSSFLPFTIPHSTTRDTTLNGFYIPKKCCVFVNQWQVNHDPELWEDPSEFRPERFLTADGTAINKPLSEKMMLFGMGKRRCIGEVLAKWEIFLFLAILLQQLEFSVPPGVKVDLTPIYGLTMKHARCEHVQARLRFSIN
Summary of the method: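 Steps: enzyme-substrate mix dispensed; test compounds and furafylline control pinned in; 10 min room temperature; NADPH regeneration solution added, 1 h; reaction stopped with luciferin detection reagent; luminescence read after 20 min.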

[18] = molecular target: Voltage-gated inwardly rectifying potassium channel KCNH2 (Homo sapiens) (UniProt Q12809); test: Human Ether-a-go-go-Related Gene (hERG) channel small molecule antagonists: fluorescence cell-based qHTS assay (AID 1671200); note: nearly all actives have a fitted effect of over 50% in size; note: potency is the fitted concentration of half-maximal effect
Voltage-gated inwardly rectifying potassium channel KCNH2 (Homo sapiens), sequence (Q12809 whole entry, looked up): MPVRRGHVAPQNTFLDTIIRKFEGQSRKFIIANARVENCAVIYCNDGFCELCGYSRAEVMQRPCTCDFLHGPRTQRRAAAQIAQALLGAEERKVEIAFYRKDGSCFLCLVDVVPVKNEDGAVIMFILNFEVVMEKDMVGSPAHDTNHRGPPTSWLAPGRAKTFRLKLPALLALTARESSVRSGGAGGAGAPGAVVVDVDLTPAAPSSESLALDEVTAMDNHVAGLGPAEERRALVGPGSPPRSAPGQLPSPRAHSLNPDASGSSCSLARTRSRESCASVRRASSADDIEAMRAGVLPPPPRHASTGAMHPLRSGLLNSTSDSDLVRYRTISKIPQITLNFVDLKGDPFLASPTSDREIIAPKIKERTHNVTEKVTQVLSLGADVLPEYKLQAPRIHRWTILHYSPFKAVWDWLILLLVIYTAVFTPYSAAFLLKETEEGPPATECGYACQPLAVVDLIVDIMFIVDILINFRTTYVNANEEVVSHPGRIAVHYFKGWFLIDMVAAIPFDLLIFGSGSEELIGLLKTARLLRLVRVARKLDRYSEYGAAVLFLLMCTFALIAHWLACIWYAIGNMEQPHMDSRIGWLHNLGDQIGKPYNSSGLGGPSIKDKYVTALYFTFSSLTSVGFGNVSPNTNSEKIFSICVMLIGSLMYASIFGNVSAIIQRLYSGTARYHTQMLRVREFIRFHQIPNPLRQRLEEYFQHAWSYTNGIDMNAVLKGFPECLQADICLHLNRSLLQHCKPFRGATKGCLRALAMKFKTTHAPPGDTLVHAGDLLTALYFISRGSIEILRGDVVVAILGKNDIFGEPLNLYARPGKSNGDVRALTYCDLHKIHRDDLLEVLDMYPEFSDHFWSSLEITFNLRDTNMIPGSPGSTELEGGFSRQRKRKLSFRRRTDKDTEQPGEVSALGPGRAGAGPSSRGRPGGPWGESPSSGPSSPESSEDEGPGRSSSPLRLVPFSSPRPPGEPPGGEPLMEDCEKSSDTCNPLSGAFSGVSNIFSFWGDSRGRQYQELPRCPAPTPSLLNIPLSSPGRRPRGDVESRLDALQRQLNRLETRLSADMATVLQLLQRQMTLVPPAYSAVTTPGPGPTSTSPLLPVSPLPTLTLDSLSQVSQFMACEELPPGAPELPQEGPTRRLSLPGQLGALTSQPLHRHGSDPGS
Summary of the method: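 Thallium flux as potassium surrogate: FluxOR II dye loaded 1 h at room temperature into hERG-expressing U2OS cells, then stimulus buffer added after 10 min. Kinetic 480 nm excitation/540 nm emission read, 2 min.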

[19] = molecular target: Nuclear receptor subfamily 1 group I member 3 (Homo sapiens) (UniProt Q14994); test: qHTS assay to identify small molecule antagonists of the constitutive androstane receptor (CAR) signaling pathway (AID 1224838);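 note: HepG2 cells stably expressing hCAR with CYP2B6 luciferase reporter stimulated by CITCO; nearly all actives have a fitted effect of over 40% in size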; note: potency is the fitted concentration of half-maximal effect
Nuclear receptor subfamily 1 group I member 3 (Homo sapiens), sequence (Q14994 whole entry, looked up): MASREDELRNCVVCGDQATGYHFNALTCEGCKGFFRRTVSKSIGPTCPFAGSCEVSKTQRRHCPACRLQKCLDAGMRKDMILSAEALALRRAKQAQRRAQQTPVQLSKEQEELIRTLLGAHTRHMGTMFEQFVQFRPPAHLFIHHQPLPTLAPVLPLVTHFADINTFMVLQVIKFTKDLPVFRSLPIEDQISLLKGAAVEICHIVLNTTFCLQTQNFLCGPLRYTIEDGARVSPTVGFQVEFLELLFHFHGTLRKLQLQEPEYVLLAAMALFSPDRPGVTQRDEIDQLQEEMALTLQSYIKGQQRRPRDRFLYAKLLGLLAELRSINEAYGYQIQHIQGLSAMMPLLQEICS
Summary of the method: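 Luminescence from a CYP2B6-2.2kb promoter reporter in hCAR-expressing HepG2 cells reflects CAR signaling. Cells received compounds at 15 concentrations and 50 nM CITCO (final), then incubated 24 h at 37 C/5% CO2.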

[20] = A CellTox Green Cytotoxicity Assay to monitor cytotoxicity in HepG2 cells - 8 hour (AID 1224890); note: nearly all actives have a fitted effect of over 45% in size; note: potency is the fitted concentration of half-maximal effect
Summary of the method: as §1

c1ccc2c(c1)Sc1ccccc1N2CC1CN2CCC1CC2 (stereo not given)
inactive: Potency [1] | Potency [2] | Potency [8] | outcome [10] | outcome [13] | Potency [14] | Potency [15] | outcome [16] | Potency [17]
active: Potency [3] 21.3 µM | Potency [4] 26.8 µM | Potency [5] 23.9 µM | Potency [6] 23.9 µM | Potency [7] 23.9 µM | Potency [9] 29.8 µM | Potency [11] 11.9 µM | Potency [12] 9.44 µM | Potency [18] 5.35 µM

N#Cc1cc([N+](=O)[O-])ccc1N
active: Potency [17] 35.6 µM
inactive: Potency [1] | Potency [19] | Potency [2] | Potency [3] | Potency [4] | max response [5] -6.49% | Potency [6] | Potency [7] | Potency [20] | Potency [8] | Potency [9] | outcome [10] | outcome [13] | outcome [16] | Potency [18]

O=C1OC(=O)c2c(Cl)c(Cl)c(Cl)c(Cl)c21
inactive: Potency [19]

CC(c1ccccc1)(c1ccc(O)cc1)c1ccc(O)cc1
active: Potency [1] 49 µM | Potency [5] 43.6 µM | Potency [11] 68.6 µM | Potency [12] 21.7 µM
inactive: Potency [2] | Potency [3] | Potency [7] | Potency [8] | Potency [9] | outcome [10] | outcome [13] | Potency [14] | Potency [15] | outcome [16] | Potency [17] | Potency [18]

CC1COC(Cn2cncn2)(c2ccc(Oc3ccc(Cl)cc3)cc2Cl)O1 (stereo not given)
inactive: Potency [1] | Potency [2] | Potency [6] | Potency [20] | Potency [8] | outcome [10] | Potency [11] | outcome [13] | outcome [16]
active: Potency [4] 49 µM | Potency [5] 17.4 µM | Potency [12] 3.44 µM | Potency [17] 25.2 µM | Potency [18] 21.9 µM

CCCCC(CC)COC(=O)c1ccc(C(=O)OCC(CC)CCCC)cc1 (stereo not given)
inactive: Potency [2]

Oc1c(I)cc(I)cc1I
active: Potency [17] 39.9 µM
inactive: Potency [1] | Potency [2] | Potency [3] | Potency [4] | max response [5] -25% | Potency [6] | Potency [7] | Potency [20] | Potency [8] | Potency [9] | outcome [10] | Potency [11] | outcome [13] | Potency [14] | Potency [15] | outcome [16] | Potency [18]

OC(Cc1ccccc1Cl)(Cn1[nH]cnc1=S)C1(Cl)CC1 (stereo not given)
inactive: Potency [1] | Potency [19] | Potency [3] | Potency [4] | Potency [6] | Potency [7] | Potency [20] | Potency [8] | Potency [9] | outcome [10] | Potency [11] | outcome [13] | Potency [14] | outcome [16] | Potency [18]
active: Potency [12] 38.6 µM

CCOC(=O)C(O)(c1ccc(Cl)cc1)c1ccc(Cl)cc1
inactive: Potency [19] | Potency [3] | Potency [6] | Potency [7] | Potency [20] | Potency [8] | Potency [9] | outcome [10] | Potency [14] | Potency [15] | outcome [16]
active: Potency [1] 44.1 µM and 43.6 µM | Potency [4] 44.1 µM | Potency [5] 22.1 µM and 34.7 µM | Potency [12] 7.77 µM and 19.3 µM | Potency [17] 40.3 µM and 71 µM | Potency [18] 22.1 µM and 21.9 µM

O=S(=O)(C(Cl)(Cl)Cl)C(Cl)(Cl)Cl
active: Potency [1] 49 µM | Potency [19] 24.3 µM | Potency [3] 34.7 µM | Potency [4] 17.4 µM | Potency [5] 8.71 µM | Potency [6] 38.9 µM | Potency [7] 34.7 µM | Potency [20] 34.7 µM | Potency [9] 54.5 µM | Potency [11] 9.69 µM | Potency [12] 2.17 µM | Potency [17] 22.4 µM | Potency [18] 24.5 µM
inactive: Potency [2] | Potency [8] | outcome [13] | Potency [14] | outcome [16]

O=C(Nc1ccccc1-c1ccc(Cl)cc1)c1cccnc1Cl
active: Potency [6] 41.2 µM | Potency [20] 41.2 µM | Potency [17] 8.42 µM
inactive: Potency [1] | Potency [19] | Potency [2] | Potency [3] | Potency [7] | Potency [8] | Potency [9] | outcome [10] | Potency [11] | outcome [13] | Potency [14] | outcome [16] | Potency [18]

CNC(=O)Oc1cc(C)c(SC)c(C)c1
active: Potency [12] 8.63 µM | Potency [17] 6.33 µM
inactive: Potency [1] | Potency [19] | Potency [3] | Potency [6] | Potency [7] | Potency [20] | Potency [8] | Potency [9] | outcome [10] | Potency [11] | outcome [13] | Potency [14] | Potency [15] | outcome [16] | Potency [18]

COc1cc(OC)c(OC)cc1C=O
inactive: Potency [1] | Potency [19] | Potency [2] | Potency [3] | Potency [4] | max response [5] -0.404% | Potency [6] | Potency [7] | Potency [9] | outcome [10] | outcome [13] | Potency [14] | Potency [15] | outcome [16] | Potency [18]
active: Potency [12] 13.3 µM | Potency [17] 11 µM
